Results on 5 compounds are retold here after PubChem BioAssay (NCATS).

Assay [1] is described as follows: Cell Viability - BJ (AID 421).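 Also: potency is read from the fitted curve at half-maximal effect; cells exposed to compound for 40 hours at 37 °C before readout.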 The note with it: BJ fibroblast viability, qHTS. An outline of the steps:
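Cytotoxicity as drop in intracellular ATP (CellTiter-Glo, 20 min RT) after 40 hr compound exposure of BJ fibroblasts at 37 °C. Titrations scaled between DMSO and 100 uM tamoxifen, Hill-fitted for AC50.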
On the technique in general: Quantitative high-throughput screening tests each substance at several concentrations.

The nature of assay [2]: Cell Viability - SH-SY5Y (AID 544; active = well fitted curve in the direction sought with a large enough effect; an effect the other way counts as inactive or inconclusive;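 also: cells exposed to compound for 40 hours; 0% = DMSO alone and -100% = 100 µM tamoxifen; nearly all actives have a fitted effect of over 55% in size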). To be noted: SH-SY5Y neuroblastoma cell viability; viability change, negative = cytotoxic: at 92.2 µM (top of the series). An outline of the steps: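 SH-SY5Y human neuroblastoma cells (1500/well) incubated 5 h, then compound-treated 40 h at 37 °C in complete medium. Viability read as intracellular ATP by CellTiter-Glo luminescence after 20 min; AC50 from Hill-equation fits of qHTS concentration-response.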

The nature of assay [3]: Cellular Toxicity (caspase-3) N2a (AID 665; active = well fitted curve in the direction sought with a large enough effect; an effect the other way counts as inactive or inconclusive;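 also: compound exposure lasted 16 h at 37 °C before readout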). The note with it: N2a cells, luminescence, normalized: DMSO 0%, 10 µM staurosporine 100%; at 92.2 µM (top of the series). An outline of the steps:
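Mouse N2a neuroblastoma cells, 1500 per well, treated 16 h at 37 °C in complete medium; caspase-3/7 activity by Caspase-Glo luminescence after 1 h. Normalized to DMSO and 10 uM staurosporine; AC50 from Hill fits.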

Assay [4] can be described thus: Cell Viability - LYMP1-003 - Assay at 40 hr (AID 964; active = well fitted curve in the direction sought with a large enough effect; an effect the other way counts as inactive or inconclusive; also: % is scaled to controls: 0 for no effect and ±100 for the full control effect; nearly all actives have a fitted effect of over 60% in size). The note with it: LYMP1-003 lymphoblastoid viability; series mostly up to 92.2 µM. An outline of the steps: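 LYMP1-003 human lymphoblastoid cells, 2500/well, preincubated 5 h at 37 C, then treated with compound for 40 h at 37 C. Intracellular ATP read by CellTiter-Glo luminescence after 30 min at room temperature; AC50 from Hill-equation fits.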

Assay [5] is described as follows: Cell Viability - LYMP2-017 (AID 972; active = well fitted curve in the direction sought with a large enough effect; an effect the other way counts as inactive or inconclusive; also: % is scaled to controls: 0 for no effect and ±100 for the full control effect; nearly all actives have a fitted effect of over 55% in size). To be noted: LYMP2-017 lymphoblastoid cell viability; series mostly up to 92.2 µM. An outline of the steps: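 LYMP2-017 human lymphoblastoid cells (2500/well) settled 5 hr at 37 C, then exposed to compound 24 hr at 37 C in complete medium. Viability taken as intracellular ATP by CellTiter-Glo luminescence after 30 min at RT; AC50 from Hill fits.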

In assay [6] the target is Bile acid receptor (Homo sapiens) (UniProt Q96RI1). The assay can be described thus: qHTS assay for small molecule antagonists of farnesoid X receptor signaling (AID 588526). Also: % is scaled to controls: 0 for no effect and ±100 for the full control effect. The note with it: HEK293T FXR-UAS-bla, beta-lactamase ratio, antagonist mode; series mostly up to 76.7 µM. An outline of the steps: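 Concentration-response titrations were fitted to the Hill equation for half-maximal inhibition and maximal response, with data normalised to 50 uM chenodeoxycholic acid and DMSO control wells. Cells: FXR-UAS-bla HEK293T, dialyzed FBS.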
Chain of Bile acid receptor (Homo sapiens) (Q96RI1 whole entry, looked up): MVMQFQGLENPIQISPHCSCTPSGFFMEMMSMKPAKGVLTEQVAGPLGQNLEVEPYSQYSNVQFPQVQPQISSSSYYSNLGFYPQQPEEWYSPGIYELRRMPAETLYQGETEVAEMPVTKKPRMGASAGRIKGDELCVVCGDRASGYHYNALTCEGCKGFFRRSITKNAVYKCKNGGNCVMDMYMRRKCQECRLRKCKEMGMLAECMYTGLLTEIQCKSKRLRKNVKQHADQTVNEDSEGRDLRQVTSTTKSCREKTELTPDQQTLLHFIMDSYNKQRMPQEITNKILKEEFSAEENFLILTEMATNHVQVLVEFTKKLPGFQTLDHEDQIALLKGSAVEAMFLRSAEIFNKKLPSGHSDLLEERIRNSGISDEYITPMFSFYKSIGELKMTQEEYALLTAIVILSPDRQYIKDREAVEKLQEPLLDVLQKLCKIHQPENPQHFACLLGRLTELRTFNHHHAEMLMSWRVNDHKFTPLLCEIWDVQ

Assay [7] shares this target. The experiment in a line: qHTS assay for small molecule agonists of farnesoid X receptor signaling (AID 588527).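 Also: 0% = vehicle basal and 100% = reference agonist.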 To be noted: HEK293T FXR-UAS-bla, beta-lactamase ratio, 16 h; stronger effect = higher value. An outline of the steps: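 Agonist-mode beta-lactamase reporter in GeneBLAzer FXR-UAS-bla HEK293T cells, titration up to 92 uM, 16 h exposure at 37 C, CCF4 fluorescence. Response scaled to DMSO (0%) and 100 uM chenodeoxycholic acid (100%), then Hill-fitted for EC50 and efficacy.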

The nature of assay [8]: qHTS assay for small molecule antagonists of peroxisome proliferator-activated receptor delta signaling (AID 588535).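 Also: cells co-treated with a PPAR-delta agonist as stimulator during compound exposure.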 To be noted: HEK293T PPARd-UAS-bla, beta-lactamase FRET ratio, 18 h; 460 nm channel. An outline of the steps:
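Reporter: UAS-bla under PPAR-delta response element, HEK293T host. Medium: 2% charcoal/dextran FBS. Dosing: titration, 18 hrs, 37 C. Detection: CCF4, 2 hrs RT, 405 ex/460 and 530 em.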

Assay [9] has as its target Vitamin D3 receptor (Homo sapiens) (UniProt P11473). The assay can be described thus: qHTS assay for small molecule antagonists of vitamin D receptor signaling (AID 588541).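 Also: receptor activated by calcitriol during compound treatment; % is scaled to controls: 0 for no effect and ±100 for the full control effect.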 To be noted: HEK293T VDR-UAS-bla, beta-lactamase ratio, antagonist mode; series mostly up to 76.7 µM. An outline of the steps:
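VDR-UAS-bla HEK293T cells (2000/well, 2% charcoal-stripped FBS) were treated with titrated compounds plus 1-alpha,25-dihydroxyvitamin D3 (50 nM or 3 nM final) for 16 h at 37 C. CCF4 beta-lactamase fluorescence was read; Hill fits gave IC50.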

Assay [10] has the same target. The assay can be described thus: qHTS assay for small molecule agonists of vitamin D receptor signaling (AID 588543).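 Also: 0% = DMSO basal and 100% = reference agonist control.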 The note with it: HEK293T VDR-UAS-bla, beta-lactamase ratio, 16 h; series mostly up to 76.8 µM. An outline of the steps:
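β-lactamase reporter, VDR-UAS-bla HEK293T, agonist mode. Cells plated 5 h at 37 °C, compound titration 16 h at 37 °C, CCF4 dye 2 h RT, ratio 460/530 nm. Hill fit → EC50, efficacy vs 50 nM 1α,25-(OH)2D3.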

The target in assay [11] is Thyroid hormone receptor beta (Homo sapiens) (UniProt P10828). The assay can be described thus: qHTS assay for small molecule agonists of thyroid hormone receptor beta signaling (AID 588545).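 Also: 0% = DMSO only and 100% = 10 nM T3.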 To be noted: TR-UAS-bla GripTite HEK 293, beta-lactamase ratio, agonist mode, 18 h, percent of T3 response, DMSO as zero; series mostly up to 76.7 µM. An outline of the steps: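 Beta-lactamase reporter activity under TR response element control is measured in HEK 293 cells after 18 hrs compound exposure. Signal is ratiometric CCF4 fluorescence, 460/530 nm.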
Chain of Thyroid hormone receptor beta (Homo sapiens) (P10828 whole entry, looked up): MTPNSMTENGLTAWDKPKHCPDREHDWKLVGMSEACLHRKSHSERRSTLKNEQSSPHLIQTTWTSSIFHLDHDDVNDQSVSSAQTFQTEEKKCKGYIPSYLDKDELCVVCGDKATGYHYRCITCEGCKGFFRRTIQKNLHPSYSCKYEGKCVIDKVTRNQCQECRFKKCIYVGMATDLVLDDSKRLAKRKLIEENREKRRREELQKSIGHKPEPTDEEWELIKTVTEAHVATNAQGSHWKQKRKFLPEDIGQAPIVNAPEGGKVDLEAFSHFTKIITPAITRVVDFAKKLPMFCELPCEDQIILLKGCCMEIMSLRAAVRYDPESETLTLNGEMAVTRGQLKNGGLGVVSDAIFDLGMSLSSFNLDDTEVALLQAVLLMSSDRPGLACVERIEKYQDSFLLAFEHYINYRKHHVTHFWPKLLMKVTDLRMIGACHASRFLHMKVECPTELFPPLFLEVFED

Assay [12] can be described thus: qHTS assay for small molecule agonists of the antioxidant response element (ARE) signaling pathway (AID 651741; active = well fitted activation curve with a large enough effect in the signal ratio; the % refers to the signal ratio; also: potency is read from the fitted curve at half-maximal effect; as to activation: % of control where 0% means no effect). The note with it: HepG2 ARE-bla reporter, beta-lactamase FRET ratio, 16 h; series mostly up to 96 µM. An outline of the steps: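 Compounds in DMSO are pinned onto HepG2 ARE-bla cells (2,000/well) that were preincubated 5 h; plates stay 16 h at 37 C, then beta-lactamase activity is detected with LiveBLAzer B/G substrate by fluorescence.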

The nature of assay [13]: qHTS assay for small molecule disruptors of the mitochondrial membrane potential - 5 hr assay (AID 651755). Also: % is scaled to controls: 0 for no effect and ±100 for the full control effect; nearly all actives have a fitted effect of over 40% in size. The note with it: JC-1-type ratio dye; series mostly up to 92.2 µM. An outline of the steps: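 HepG2 cells, attached overnight at 37C, were exposed to compound or DMSO for 5 hr at 37C, 5% CO2. Mito-MPS dye was then added for 30 min, and fluorescence read at 490/535 nm (monomers) and 540/590 nm (aggregates).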

Assay [14] can be described thus: qHTS assay for small molecule agonists of the antioxidant response element (ARE) signaling pathway measured by Nrf2-dependant transcriptional activity - cell viability counter screen (AID 720653; active = well fitted curve in the direction sought with a large enough effect in the repeat runs; an effect the other way counts as inactive or inconclusive; also: % is scaled to controls: 0 for no effect and ±100 for the full control effect). To be noted: ARE-bla HepG2 viability, CellTiter-Glo ATP luminescence, 16 h; stronger effect = lower value. An outline of the steps:
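ARE-bla HepG2 cells (2,000/well) rested 5 hrs at 37C/5% CO2, then exposed to compounds in DMSO for 16 hrs. Viability was read in the same wells as intracellular ATP by luminescence, 30 min at room temperature after reagent addition.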

Assay [15] can be described thus: qHTS assay for small molecule activators of the human pregnane X receptor (PXR) signaling pathway (AID 720659; call rule not given here; also: 0% is about no effect). To be noted: DPX-2 HepG2 CYP3A4-luciferase, 24 h; series mostly up to 92.3 µM.
Assay [16] is described as follows: Cell Viability - LYMP2-009 (AID 968; active = well fitted curve in the direction sought with a large enough effect; an effect the other way counts as inactive or inconclusive;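 also: 0% = DMSO alone and the full-kill end = tetraoctylammonium bromide at 92 µM; nearly all actives have a fitted effect of over 55% in size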). To be noted: LYMP2-009 lymphoblastoid cell viability; series mostly up to 92.2 µM.
Assay [17] deals with Retinoic acid receptor RXR-alpha (Homo sapiens) (UniProt P19793). The experiment in a line: qHTS assay for small molecule antagonists of retinoid X receptor alpha signaling (AID 588546; active = well fitted inhibition curve with a large enough effect in the signal ratio, with a control signal flat, not every such curve was filed as active; the % refers to the signal ratio;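 also: cells stimulated with 9-cis-retinoic acid as agonist; % is scaled to controls: 0 for no effect and ±100 for the full control effect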). The note with it: HEK293T RXRa-UAS-bla, beta-lactamase ratio, antagonist mode. An outline of the steps:
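Beta-lactamase reporter inhibition, read as CCF4 fluorescence ratio (ex 405, em 460/530 nm) after 2 h at RT. HEK293T UAS-bla cells, 2500/well, were stimulated with 9-cis-RA at 500 or 100 nM final alongside test compound for 18 h at 37 C.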

Assay [18] is described as follows: qHTS assay for small molecule activators of the nuclear factor-kappa B (NF-kB) signaling pathway (AID 651749; active = well fitted activation curve with a large enough effect in the signal ratio; the % refers to the signal ratio; also: % of control where 0% means no effect). To be noted: NF-kB-bla ME-180 cells, beta-lactamase FRET ratio, 16 h; activation: stronger effect = higher value. An outline of the steps: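 Screening used 2,000 ME-180 reporter cells per well exposed to pinned compound (23 nL) or DMSO; after 16 hr at 37C, beta-lactamase expression under NF-kB control was assessed through FRET.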

Values joined by “and” are separate entries in the source; they are usually repeats but may differ in a detail not shown here. Equal values may be shown once. Inconclusive results are not listed. Active and inactive are the calls of the source. Unless noted, calls follow the shape of the full dose curve. A value given as a limit tells only on which side of the number the result lay.

Chain of Vitamin D3 receptor (Homo sapiens) (P11473 whole entry, looked up): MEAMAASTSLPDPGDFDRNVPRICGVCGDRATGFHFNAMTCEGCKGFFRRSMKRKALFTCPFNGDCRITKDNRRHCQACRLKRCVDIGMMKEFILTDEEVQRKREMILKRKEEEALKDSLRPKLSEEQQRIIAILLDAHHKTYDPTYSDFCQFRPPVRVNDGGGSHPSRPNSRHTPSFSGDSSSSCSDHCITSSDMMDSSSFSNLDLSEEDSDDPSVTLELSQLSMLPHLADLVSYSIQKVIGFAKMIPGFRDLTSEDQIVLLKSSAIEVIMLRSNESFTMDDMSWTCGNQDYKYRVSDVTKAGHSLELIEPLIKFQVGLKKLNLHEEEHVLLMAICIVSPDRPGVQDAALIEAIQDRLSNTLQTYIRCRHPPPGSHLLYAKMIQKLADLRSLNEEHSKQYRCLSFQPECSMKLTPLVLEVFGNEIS
Chain of Retinoic acid receptor RXR-alpha (Homo sapiens) (P19793 whole entry, looked up): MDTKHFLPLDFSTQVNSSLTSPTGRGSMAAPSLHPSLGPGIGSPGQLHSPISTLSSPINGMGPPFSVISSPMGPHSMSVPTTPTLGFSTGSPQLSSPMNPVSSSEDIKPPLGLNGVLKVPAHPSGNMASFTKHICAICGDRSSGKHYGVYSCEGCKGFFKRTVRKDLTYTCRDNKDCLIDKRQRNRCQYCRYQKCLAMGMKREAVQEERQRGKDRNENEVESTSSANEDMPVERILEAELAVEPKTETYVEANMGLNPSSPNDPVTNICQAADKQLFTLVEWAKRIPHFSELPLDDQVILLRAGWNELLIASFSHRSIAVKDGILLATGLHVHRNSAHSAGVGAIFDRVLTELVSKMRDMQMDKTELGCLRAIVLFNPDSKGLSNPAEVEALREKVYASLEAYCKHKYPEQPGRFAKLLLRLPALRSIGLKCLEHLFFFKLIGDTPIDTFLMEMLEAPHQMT

Take `ClC(Cl)(Cl)c1ccccc1`: the Potency in assay [1] is > 92 µM (inactive). Besides, the Potency result in [2], in assay [4], in assay [5], in assay [12] and in assay [13] was “inactive” throughout. In addition, the caspase-3 activation in [3] is -0.73% (inactive) and -1.88% (inactive). Moreover, the outcome in assay [6], in [9], in [10], in assay [11] and in assay [15] was inactive. The activation in [7] was -1.47% (inactive) and 0.945% (inactive). The max response in [8] is 32% and 10.5%; in assay [14] it was -1.54% (inactive) and 10.3% (inactive).

Take `ClC(Cl)=C(Cl)Cl`: in assay [1], the Potency is > 92 µM (inactive). For the same compound, the Potency entry in assay [2], in assay [4], in assay [16], in assay [5], in assay [12] and in [13] was “inactive” throughout. Further, the caspase-3 activation in [3] is 0.443% (inactive) and 1.4% (inactive). Moreover, the result in [6], in assay [9], in [10], in [11] and in [15] was inactive. The activation in assay [7] is 0.975% (inactive) and -2.66% (inactive); in assay [18], 0.509% (inactive) and -0.543% (inactive). Further, the max response in [17] is 2.53% (inactive) and 3.68% (inactive).

On to `C=C(C)C#N`, for which the Potency entry in assay [2] is “inactive”. Moreover, in assay [3], the caspase-3 activation is -1.66% (inactive). In addition, the outcome in assay [6], in [9], in [10] and in assay [15] was inactive. Also, the activation in [7] is 0.805% (inactive) and -0.908% (inactive). Besides, the max response was -5.47% (inactive) and -20.9% (inactive) in assay [17]; -12.2% (inactive) and -0.888% (inactive) in assay [14].

As for `CC(=O)[O-].CC(=O)[O-].O.O.O.[Pb+2]`, the Potency was > 92 µM (inactive) in assay [1]; 33.5 µM (active) and 37.6 µM (active) in assay [12]. Further, the Potency entry in assay [4], in assay [16] and in assay [5] was “inactive” throughout. Also, the outcome in [11] was inactive. The max response in assay [14] was -9.67% (inactive) and 5.41% (inactive).

As for `O=C(Cl)/C=C/C(=O)Cl`, the Potency in assay [1] is > 92 µM (inactive). Further, the caspase-3 activation in assay [3] is -4.67% (inactive). The Potency entry in [5] and in assay [12] was “inactive” throughout. Besides, the result in assay [6], in assay [9], in assay [10], in [11] and in assay [15] was inactive. Moreover, the activation in [7] was 1.15% (inactive); in assay [18] it was 2.63% (inactive). Further, the max response in [14] is 3.07% (inactive).
